According to the supplement of paper PMC6555819:

Columns and labels:
Assay in all cases: PBM binding z-score (relative to random genomic background probes); higher = stronger binding; sequences stand for … in GC…GCGATTGACAGCGTAGAATGAAGG
[1] = system: RARb homodimer (NR concentration 270 nM)
Method in brief: (§1)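 Binding z-scores were set against random background probes. The data came from custom Agilent 4×180K protein-binding microarrays carrying double-stranded probes with 34-nt variable regions, incubated 1 h with ligand-free nuclear receptor dimers. Partner-specific antibodies detected binding, and scanned fluorescence was regression-normalized.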

[2] = system: RARg:RXRa (NR concentration 270 nM, RXRa partner concentration 90 nM)
Method in brief: as §1

[3] = system: RARg homodimer (NR concentration 270 nM)
Method in brief: as §1

[4] = system: RXRa DBDmut IVT, anti-RXR (DBD mutation: RXRa K156A/R161A, NR concentration 90 nM)
Method in brief: as §1

[5] = system: RXRa homodimer (NR concentration 180 nM)
Method in brief: as §1

[6] = system: THRa:RXRa (NR concentration 90 nM, RXRa partner concentration 90 nM)
Method in brief: as §1

[7] = system: THRa homodimer (NR concentration 90 nM)
Method in brief: as §1

[8] = system: VDR:RXRa (NR concentration 270 nM, RXRa partner concentration 90 nM)
Method in brief: as §1

[9] = system: VDR homodimer (NR concentration 270 nM)
Method in brief: as §1

Row | Sequence | PBM binding z-score [1] | PBM binding z-score [2] | PBM binding z-score [3] | PBM binding z-score [4] | PBM binding z-score [5] | PBM binding z-score [6] | PBM binding z-score [7] | PBM binding z-score [8] | PBM binding z-score [9]
1 | TTACCAAGGTGAAGGTCGTTGATCCCTCTGTAGA | 1.7 | 1.29 | 1.32 | 0.0227 | 1.7 | 2.34 | 1.1 | 1.24 | 1.15
2 | GTACTAAGGTGAATAGGTCGTTGATGAGTAGGCG | 2.3 | 3.3 | 1.84 | 0.451 | 2.22 | 3.11 | 1.66 | 1.24 | 0.722
3 | CCTACTGGGCCATCGGGTCATTGATATCAACGTT | 2.25 | 2.25 | 1.72 | -0.759 | 1.89 | 2.86 | 1.94 | 2.27 | 1.68
4 | TCTATTAGTTGATTAGGGCAACCGCAACAGCGGA | 0.671 | 0.648 | 0.445 | 0.932 | 0.721 | 0.679 | 0.272 | 0.526 | 0.125
5 | TCATAGAGGTAAAAGGTGAAAGTCGGTGTGGTAA | 1.72 | 2.5 | 0.912 | 1.01 | 4 | 1.97 | -0.0823 | 1.48 | -0.219
6 | CCTACTGGGCCAAGGCCATTGATCAGTCAAAGCA | 0.497 | -0.179 | -0.0334 | -1.15 | -0.715 | 0.101 | -0.288 | -0.446 | -0.406
7 | GCTCGGAGGACAAGGTCAGAGATTTGTCCGTAGA | 2.83 | 2.84 | 3.13 | 0.212 | 2.23 | 2.82 | 1.51 | 1.22 | 0.17
8 | CCTTACGGGGCACTCCAGGTTATAGCATCGGAGT | 0.528 | 0.714 | 0.823 | -0.513 | 0.523 | 3.58 | -0.229 | 0.0326 | 0.0884
9 | ATATGTAGCTTATCGGGTCATTCAGTTTGCGCAT | 2.24 | 1.85 | 1.35 | 1.26 | 2.35 | 3.03 | 2.6 | 4.71 | 3.7
10 | CCCTACGGGTCACTGACAGGTTATAGCATTTGGA | 3.42 | 5.77 | 4.37 | 0.859 | 4.97 | 2.93 | 0.405 | 3.56 | 1.07
11 | TAGCCCAGGTCATTCAGGGGCCAGTATAGAAAGC | 3.34 | 6.39 | 4.29 | 2.4 | 3.39 | 3.71 | 1.48 | 3.65 | 2
12 | AATACAGGGTCACAAGGCCAGAGTAGGTACGAAT | 3.8 | 6.03 | 5.53 | 3.06 | 6.78 | 3.86 | 1.78 | 4.82 | 2.64
13 | CGAACTGGGTCATTGACAGGACAGTGAATAGTAA | 2.17 | 4.32 | 3.3 | 1.94 | 2.88 | 2.41 | 0.357 | 2.05 | 1.05
14 | CGTCCAAGGTCATAGAAGGTCAGTGAAGACAGAT | 5.56 | 6.7 | 7.06 | 4.03 | 6.78 | 5.07 | 2.62 | 6.34 | 4
15 | AGAACGAGTGCAATGAGTTGATAGCACGGGTGGC | -0.553 | 0.1 | -0.109 | 2.82 | 0.283 | -0.264 | -1.03 | 4.09 | 4.06
16 | AGAACGACGGCACGCTGAGTTGATAGCAGAGTAG | -0.983 | -0.171 | -0.213 | -0.569 | -0.1 | -0.601 | -1.14 | -0.301 | -0.198
17 | TCTTGGAGATCAAGCAGGTTAAGAAAGCCTGAGT | 0.0966 | 0.06 | -0.27 | 0.163 | 0.643 | 0.589 | -0.604 | 1.04 | 0.0474
18 | ACTAGTTGGTCAGCTGAGATCACACACAATTCGG | 0.406 | 0.638 | 0.88 | 0.396 | 0.449 | 0.991 | -0.107 | 0.193 | -0.0701
19 | CCTACTGGGCCAAAGGTCATTCATTCCAATGCTC | 4.47 | 5.99 | 4.7 | 1.65 | 6.93 | 3.3 | 1.06 | 4.67 | 3.3
20 | CCGAGGAGGTTATGGGGCATTCAGGCAACGGTGA | 1.31 | 1.42 | 0.885 | 0.0755 | 1.95 | 1.25 | 0.438 | 0.925 | 0.25
21 | TCAAATAGGTAAAGGTGAAAGTCGAACGATATGA | 1.73 | 1.78 | 1.49 | 1.55 | 2.33 | 1.32 | -0.328 | 1.17 | 0.351
22 | TCTTGTAGATCAGCAGGTTAAGGAAGCTGGCCAA | 0.142 | 0.132 | -0.17 | 0.474 | 0.329 | 0.266 | -0.666 | 0.37 | -0.598
23 | CCTACTGCGCCAAGGTCATTGATCAGTCAAAGCA | 3.46 | 3.72 | 2.98 | 2.48 | 3.42 | 3.54 | 3.12 | 3.65 | 4.13
24 | TTACCAAGGTGAAGGTCCTTGATCCCTCTGTAGA | 1.32 | 0.466 | 0.274 | -0.201 | 0.918 | 1.95 | 0.841 | 0.388 | -0.203
25 | TAGCCTAGGTCGTGCGGGCCAGTATAGTGTCGGC | 0.429 | 0.705 | 0.719 | -0.774 | 0.344 | 0.675 | -0.487 | 0.148 | -0.502
26 | TCTAGTTGGTCACGGAGGTCACACCCGACGGGTA | 3.93 | 4.53 | 4.61 | 0.865 | 4.68 | 3.44 | 2.28 | 5.67 | 3.22
